Values without a mark were called inactive.
Test system: Vero E6 infected with SARS-CoV-2
Test: inhibition of SARS-CoV-2 cytopathic effect; higher = more antiviral protection, active = above 15
Settings: 48 h

Row | Structure (SMILES) | inhibition of SARS-CoV-2 cytopathic effect (1 nM) | inhibition of SARS-CoV-2 cytopathic effect (8.33 nM) [%] | inhibition of SARS-CoV-2 cytopathic effect (100 nM) [%] | inhibition of SARS-CoV-2 cytopathic effect (833.33 nM) [%] | inhibition of SARS-CoV-2 cytopathic effect (10000 nM)
1 | CCCCC1(COC(=O)CCC(=O)O)C(=O)N(c2ccccc2)N(c2ccccc2)C1=O [suxibuzone] | -0.21% | -4.18 | -2.21 | -3.64 | 0.42%
2 | CCC(=O)NS(=O)(=O)c1ccc(-c2c(-c3ccccc3)noc2C)cc1 [parecoxib] | -0.31% | 0.02 | 1.66 | 1.26 | -1.54%
3 | Cc1ncc([N+](=O)[O-])n1CC(O)CCl (stereo not given) [ornidazole] | -2.81% | 0.99 | 1.14 | -1.29 | 1.51%
4 | CCCCCCCN(CC)CCC[C@@H](O)c1ccc(NS(C)(=O)=O)cc1 (racemic) [ibutilide] | -3.47% | -2.14 | -2.19 | 0.97 | -2.22%
5 | Cc1c(C)c(NCC(=O)N(C)C2CCN(Cc3ccc(C(N)=O)cc3)CC2)c(C)c(C)c1N | -0.43% | -0.21 | 0.76 | -0.15 | 2.16%
6 | C#CCN1C(C)=C(C(=O)OC)C(c2cccc([N+](=O)[O-])c2)C(C(=O)OCC)=C1C (stereo not given) | 0.91% | 2.53 | 0.36 | 3.36 | 6.77%
7 | O=c1ccc2cc(O[C@@H]3O[C@H](CO)[C@@H](O)[C@H](O)[C@H]3O)c(O)cc2o1 [esculin] | -1.01% | -0.49 | -1.32 | -1.49 | -0.95%
8 | CC(C)N1CCN(c2ccc(OCC3COC(Cn4cncn4)(c4ccc(Cl)cc4Cl)O3)cc2)CC1 (stereo not given) [terconazole] | 1.55% | 0.07 | 4.2 | -1.24 | 11.5%
9 | N=C(N)S/C=C\C(=O)O | 1.98% | 0.81 | -2.6 | -1.03 | -0.56%
10 | CCC(C)SSc1ncc[nH]1 (stereo not given) | -1.26% | -14.1 | 1.61 | 2.44 | -1.36%
11 | O=C(O)CCCCCCCC(=O)O [azelaic-acid] | 24.2% (active) | 0.49 | -0.06 | 0.7 | -3.28%
12 | COc1ccc(C2(CNC(=O)c3ccc(NC(=O)c4ccco4)cc3)CCOCC2)cc1 | 1.26% | 1.21 | -2.16 | -1.65 | -2.44%
13 | CCN(CC)CCCCNc1ncc2cc(-c3cc(OC)cc(OC)c3)c(NC(=O)NC(C)(C)C)nc2n1 | -0.74% | 1.53 | -0.45 | -4.96 | 45.1% (active)
14 | Cc1c(N)nc([C@H](CC(N)=O)NC[C@H](N)C(N)=O)nc1C(=O)N[C@H](C(=O)N[C@H](C)[C@@H](O)[C@H](C)C(=O)N[C@H](C(=O)NCCc1nc(-c2nc(C(=O)NCCC[S+](C)C)cs2)cs1)[C@@H](C)O)[C@@H](OC1OC(CO)C(O)C(O)C1OC1OC(CO)C(O)C(OC(N)=O)C1O)c1cnc[nH]1 (stereo not given in full) [bleomycin] | -3.91% | -1.18 | -1.47 | -11.3 | -21.5%
15 | O=C(Nc1cc(Cl)cc(Cl)c1O)c1c(O)c(Cl)cc(Cl)c1Cl [oxyclozanide] | -1.81% | -0.46 | 0.71 | -1.33 | -1.62%
16 | COc1cccc(CN(C(=O)CC(C)(C)C)[C@H]2C[C@@H](C(=O)N3CCNCC3)N(Cc3ccc4c(c3)OCO4)C2)c1 | 7.37% | 2.78 | 5.86 | -0.43 | -2.99%
17 | CNC(=O)c1ccc2c(c1)S(=O)(=O)c1ccccc1C2=O | 0.15% | 0.66 | 1.63 | -1.32 | -0.42%
18 | COc1cc(-c2cc(-c3cccc(O)c3)cnc2N)cc(OC)c1OC | -0.86% | -1.83 | -1.83 | 1.55 | 2.09%

Source: the supplement of paper PMC13380429
